In ChEMBL document CHEMBL3433997, “St. Jude Leishmania screening dataset” (2016) one finds inhibition data, which are given here for 35 compounds.

The inhibition is the relative decrease from the control value, in per cent.

Format in all cases: functional
The target in test [1] is Solute carrier family 2, facilitated glucose transporter member 1 (Homo sapiens) (UniProt P11166). As to the kind of experiment: ST_JUDE_LEISH: Cytotoxicity at 2uM final concentration against transgenic Leishmania Mexicana promastigotes LmGLUT1 that are glucose transport deficient and complemented with the human glucose transporter GLUT1. Activity is measured by DNA content using SYBR green in vitro.
Sequence of Solute carrier family 2, facilitated glucose transporter member 1 (Homo sapiens) (P11166 whole entry): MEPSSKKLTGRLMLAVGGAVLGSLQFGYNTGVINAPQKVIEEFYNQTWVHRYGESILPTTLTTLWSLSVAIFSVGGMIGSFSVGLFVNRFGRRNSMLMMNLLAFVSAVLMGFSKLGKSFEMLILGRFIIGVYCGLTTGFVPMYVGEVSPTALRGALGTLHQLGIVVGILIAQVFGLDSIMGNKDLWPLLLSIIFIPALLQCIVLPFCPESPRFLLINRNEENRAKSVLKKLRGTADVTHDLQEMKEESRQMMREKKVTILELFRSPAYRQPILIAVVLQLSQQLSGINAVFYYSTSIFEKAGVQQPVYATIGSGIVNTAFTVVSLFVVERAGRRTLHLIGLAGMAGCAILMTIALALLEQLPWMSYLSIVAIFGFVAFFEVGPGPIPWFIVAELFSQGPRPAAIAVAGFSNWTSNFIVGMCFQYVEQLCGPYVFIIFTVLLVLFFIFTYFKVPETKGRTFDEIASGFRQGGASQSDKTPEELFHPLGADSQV

Test [2] concerns the target Hexose transporter 1 (Plasmodium falciparum) (UniProt O97467). The test can be described thus: ST_JUDE_LEISH: Cytotoxicity at 2uM final concentration against transgenic Leishmania Mexicana promastigotes LmPfHT that are glucose transport deficient and complemented with the Plasmodium falciparum hexose transporter. Activity is measured by DNA content using SYBR green in vitro.

In test [3] the target is Glucose transporter (Leishmania mexicana) (UniProt O61059). As to the kind of experiment: ST_JUDE_LEISH: Cytotoxicity at 2uM final concentration against transgenic Leishmania Mexicana promastigotes LmGT2 that are glucose transport deficient and complemented with the L. Mexicana glucose transporter 2. Activity is measured by DNA content using SYBR green in vitro.

Take `Nc1ccc2[nH]cc(C3CCN(CC4CCN(C(=O)/C=C/c5ccc(Cl)c(Cl)c5)CC4)CC3)c2n1`: the inhibition in test [1] is 2.32%; in test [2] it was 1.93%; in test [3], -0.49%.

Consider `CCOc1ccc(C(=O)Nc2cc(Br)c3c(c2)CNCC3)cc1Br`, for which the results for the inhibition in test [1], in test [2] and in test [3] were 11.7%, 12.7% and 6.15%, respectively.

As to `O=C(NCCCCN1CCC(c2ccc3c(c2OCCO)CCCC3)CC1)c1ccc2oc(-c3ccc(C(F)(F)F)cc3)cc2c1`, the inhibition is 1.2% in test [1], 2.49% in test [2] and 2.18% in test [3].

Consider `O=c1c(Br)c(C(F)(F)F)[nH]c2ccc(Oc3ccccc3)cc12`, for which the inhibition in test [1] was 2.41%; in test [2], 2.75%; in test [3], 2.63%.

`CC(C)CCN1CCCN(Cc2cccc(NC(=O)c3cc4ccccc4s3)c2)CC1`: the figures for the inhibition in test [1], in test [2] and in test [3] were -0.92%, 0.43% and 2.29%, respectively.

`N=C(N)NCCN(Cc1ccccc1)c1ccccc1`: the results for the inhibition in test [1], in test [2] and in test [3] were 2.42%, 1.13% and 2.3%, respectively.

Consider `CC(Cc1ccc(C(=O)N2CCN(C(=O)c3ccc(CC(C)NCCc4cccc(Cl)c4)cc3)CC2)cc1)NCCc1cccc(Cl)c1` (stereo not given), for which the values for the inhibition in test [1], in test [2] and in test [3] were 6.51%, 3.6% and 5.54%, respectively.

`O=c1ccc2ccc(O)c(O)c2o1`: the inhibition is 7.05% in test [1], 5% in test [2] and 4.39% in test [3].

As for `CN(C)C(=O)c1ccc(CN(Cc2ccc(OC(C)(C)C)cc2)Cc2ccc3c(c2)OCCO3)cc1`, the inhibition in test [1] was determined as 0.59%; in test [2], 2.04%; in test [3] it was 0.26%.

As for `CCCCCCCN1CC[C@@H](CCCc2ccnc3ccc(OCCN4CCNCC4)cc23)[C@@H](CC)C1`, the inhibition was determined as 5.11% in test [1], 4.74% in test [2] and 0.64% in test [3].

With `CCC[C@@H]([C@@H](CC(C)C)C(=O)N[C@@H](CCCCNC(=O)OCc1ccccc1)C(=O)Nc1ncccn1)N(O)C=O`, the inhibition worked out at 19.1% in test [1], 21.5% in test [2] and 17.1% in test [3].

With `CC1CCCN(Cc2c(O)ccc3c(O)c(-c4nc5ccccc5s4)c(=N)oc23)C1` (stereo not given), the inhibition came to 3.47% in test [1], 8.25% in test [2] and 0.96% in test [3].

Consider `Cn1nc(-c2ccc(NC(=O)Nc3cc(C(F)(F)F)ccc3F)c(F)c2)c2cnc(NCCCN3CCOCC3)nc21`, for which the inhibition in test [1] was 6.47%; in test [2], 6.96%; in test [3], 7.47%.

As for `O=S(=O)(c1ccccc1)n1ccc2cc(Nc3ncnc4cc(C#C[C@H]5CCCN5)sc34)ccc21`, the inhibition in test [1] was 2.91%; in test [2], 2.14%; in test [3], -0.2%.

In the case of `COc1cc(NC(=O)c2ccc(-c3ccccc3)cc2)ccc1OCCCN1CCC(c2ccccc2)CC1`, the figures for the inhibition in test [1], in test [2] and in test [3] were 0.2%, 2.26% and 2.91%, respectively.

For the compound `CCN1CCC(N(Cc2ccc(-c3ccc(C(F)(F)F)cc3)cc2)C(=O)Cn2c(CCc3cccc(F)c3F)cc(=O)c3c2CCC3)CC1`, the inhibition in test [1] turned out to be 1.27%; in test [2], 0.83%; in test [3], 0.64%.

Consider `N#Cc1ccc(N(CCOC(=O)c2ccccc2)Cc2ccccc2C(F)(F)F)cc1C(F)(F)F`, for which the inhibition in test [1] was 1.67%; in test [2], 1.18%; in test [3], -0.51%.

`COc1ccc2ncc(F)c(CCN3CCC(NCc4cc(F)c5c(c4)OCCO5)CC3)c2n1`: the inhibition was 14.4% in test [1], 20.5% in test [2] and 17.9% in test [3].

Regarding `Fc1ccc2c(NN=Cc3ccc(Cl)cc3)ccnc2c1`, the inhibition in test [1] stood at 10.8%; in test [2] it was 10.9%; in test [3], 6.76%.

For `CC(C)Sc1ccc(Cl)cc1CON1C(=N)N=C(N)NC1(C)C`, the inhibition in test [1] came out at 2.72%; in test [2], 2.18%; in test [3] it was 0.87%.

As for `CN1C(=CC(=O)NC(=O)c2ccccc2)C(C)(C)c2ccccc21`, the inhibition in test [1] came out at 0.52%; in test [2], 0.41%; in test [3], 0.4%.

`Cc1ccc(C(=O)Nc2cccc([N+](=O)[O-])c2)cc1S(=O)(=O)N1CC(C)CC(C)C1` (stereo not given): the inhibition came to 6.34% in test [1], 5.86% in test [2] and 0.08% in test [3].

Take `CN(CCCN(C)c1cc(NC(=O)c2cccc(F)c2)ccn1)Cc1cccc(O)c1`: the inhibition was -2.2% in test [1], 0.99% in test [2] and -0.68% in test [3].

`CN(Cc1cccc(F)c1)C1CCCN(c2cc(NC(=O)c3ccccc3)ccn2)C1` (stereo not given): the inhibition in test [1] turned out to be 4.12%; in test [2] it was 4.07%; in test [3], 3.71%.

Take `COc1cccc(CNC[C@@H](O)[C@H](Cc2ccccc2)NC(=O)c2cc(C(C)C)cc(N3CCCC3=O)c2)c1`: the inhibition was -1.08% in test [1], 0.91% in test [2] and -1.21% in test [3].

With `C#CCNCc1ccc(-c2cccc(-c3nc4cccc(C)c4[nH]3)c2)cc1`, the inhibition in test [1] came out at 6.77%; in test [2], 4.1%; in test [3], 3.18%.

For the compound `OC(CNCc1ccccc1)c1cc(OCc2ccccc2)cc(OCc2ccccc2)c1` (stereo not given), the inhibition in test [1] is -0.14%; in test [2] it was -1.19%; in test [3], -0.63%.

As to `COc1ccc(C(=O)Nc2ccc(-c3nc4cc(C)ccc4[nH]3)cc2)cc1OC`, the inhibition in test [1] is 3.99%; in test [2], 2.08%; in test [3], 3.84%.

As to `Cc1ccc(Nc2nccc(NCC(O)c3cccc(C)c3)n2)cc1` (stereo not given), the inhibition in test [1] worked out at 5.47%; in test [2], 4.73%; in test [3], 3.22%.

Turning to `Cc1ccc(Nc2nc(C)cc(Nc3cccc(C#N)c3)n2)cc1`, the inhibition in test [1] is 42.3%; in test [2] it was 65.8%; in test [3] it was 16.3%.

Regarding `CCCCCNc1nc(Nc2ccccc2C)nc2ccccc12`, the inhibition came out at 29.1% in test [1], 22.7% in test [2] and 11% in test [3].

As for `O=C(Nc1ccc(Cl)cc1)c1ccc(CN2CCCN(CC3CCCCC3)CC2)cc1`, the inhibition worked out at 4.77% in test [1], 7.11% in test [2] and 5.54% in test [3].

For `COc1cc(NC(=O)CCCN2CCN(c3cccc(Cl)c3Cl)CC2)ccc1N1CCN(C(C)C)CC1`, the inhibition is -2.72% in test [1], 0.8% in test [2] and -0.51% in test [3].

As for `CN(C)CCN(C)Cc1ccc(-c2ccc(NS(=O)(=O)c3cccc4cccnc34)cc2)cc1`, the values for the inhibition in test [1], in test [2] and in test [3] were 9.5%, 9.32% and 3.58%, respectively.

On to `COc1ccc(OC)c(Cc2cnc3nc(N)[nH]c(=O)c3c2C)c1`, for which the inhibition was 3.38% in test [1], 4.59% in test [2] and 5.15% in test [3].
